High-throughput results from PubChem.
This is one part of a sample in which hits are shown more often than they occur.
Sm TGR block: blocks Schistosoma mansoni thioredoxin glutathione reductase; Q962Y6; purified TGR, DTNB reduction, TNB absorbance 405 nm; Potency, µM (series often up to 114 µM), for the others: top-dose activity change, negative = inhibition, usual class: inhibitors; hit rate 3% among 360,000; AID 485364; further: potency means the concentration at half of the fitted maximal effect; on the % scale 0 is the no-effect control and ±100 the full control effect; nearly all actives have a fitted effect of over 60% in size
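TGR 20 nM + NADPH 100 uM (dispensed conc.), cpd preinc 15 min RT; start with NADPH (500 uM addition) then DTNB (15 mM addition). Kinetic TNB absorbance, 405 nm filter. Four-parameter Hill fit across titration.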
Cycloheximide cs: counter-screen hit for Shiga toxin inhibitors, cycloheximide | cell reporter, cycloheximide protein synthesis inhibition counterscreen | max response, % | hit rate 12% among 300,000; in the data active means max response mostly above about 13%, no sharp cut-off; inactive means mostly below about 14%; further: read at 38.3 µM for the half of the compounds with a filed dose; 0% is about no effect
TbPYK inhibitor: inhibitors of Trypanosoma brucei pyruvate kinase | Q57TT1 | TbPYK enzyme, Kinase-Glo Plus ATP luminescence, 45 min | Potency, µM (titrated, usually from 76.8 µM), inactives show at the highest dose activity, negative = inhibition, most hits filed as inhibitors | hit rate 0.12% among 410,000; further: potency means the concentration at half of the fitted maximal effect; on the % scale 0 is the no-effect control and ±100 the full control effect; nearly all actives have a fitted effect of over 50% in size
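Glycolytic pyruvate kinase of T. brucei was incubated with substrate, test compound and 130 uM ADP for 45 minutes at room temperature. Luminescent Kinase-Glo Plus signal was measured after 10 minutes.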
Shiga inhibitor: blocks Shiga toxin action in Vero cells | Vero cells, Shiga toxin protein synthesis inhibition reporter | inhibition, % at 38.7 µM | hit rate 9.2% among 290,000 | AID 2315; in the data active means inhibition mostly above about 28%, no sharp cut-off; inactive means mostly below about 43%; further: 0% is about no effect
Giardia FBPA inh: blocks Giardia fructose-bisphosphate aldolase activity. A8B2U2. purified Giardia FBPA. Potency, µM (highest dose often 59.6 µM), inactives show at the highest dose activity, negative = inhibition, most hits filed as inhibitors. hit rate 0.71% among 290,000. AID 2451; further: potency means the concentration at half of the fitted maximal effect; on the % scale 0 is the no-effect control and ±100 the full control effect; nearly all actives have a fitted effect of over 55% in size
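Giardia FBPA (40 nM reagent) was preincubated 10 min at RT with compound (up to 57.5 uM final), then substrate plus GAPDH/TPI/NAD/arsenate coupling system with diaphorase/resazurin was added; resorufin fluorescence (525/598 nm) was read after 20 min.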
LmPK inhibitor: blocks Leishmania mexicana pyruvate kinase activity | Q27686 | purified LmPK, Kinase-Glo ATP luminescence, 1 h | AID 1721 | Potency, µM (doses to about 57.5 µM), without a hit: at the top dose activity change, negative = inhibition, usual class: inhibitors | hit rate 0.37% among 290,000; further: potency means the concentration at half of the fitted maximal effect; on the % scale 0 is the no-effect control and ±100 the full control effect
Target sequence (Q27686 whole entry, looked up): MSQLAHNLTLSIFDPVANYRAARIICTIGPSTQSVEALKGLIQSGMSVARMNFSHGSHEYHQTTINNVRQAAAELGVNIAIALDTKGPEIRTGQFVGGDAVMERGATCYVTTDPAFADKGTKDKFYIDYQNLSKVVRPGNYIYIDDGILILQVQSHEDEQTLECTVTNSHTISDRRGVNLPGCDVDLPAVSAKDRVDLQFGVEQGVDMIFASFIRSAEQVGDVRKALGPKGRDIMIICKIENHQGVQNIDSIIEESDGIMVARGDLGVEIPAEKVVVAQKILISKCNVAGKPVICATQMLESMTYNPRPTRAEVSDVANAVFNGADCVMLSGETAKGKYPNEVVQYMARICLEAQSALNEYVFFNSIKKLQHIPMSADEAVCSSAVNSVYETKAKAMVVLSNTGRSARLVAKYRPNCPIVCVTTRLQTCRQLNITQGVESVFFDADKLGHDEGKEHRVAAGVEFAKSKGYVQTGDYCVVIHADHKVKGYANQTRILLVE
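ATP generated from ADP (0.1 mM) and PEP (0.5 mM) by 0.1 nM LmPK over 1 h at room temperature (pH 7.2 imidazole buffer) was detected by coupled luciferase luminescence. Values were normalized to uninhibited and no-enzyme wells.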
The depositor's hits bear a star; ? = inconclusive; nt = not tested or not shown. Unless noted, the call rests on the fitted dose curve; in most records, active means well fitted curve in the direction sought with a large enough effect; inconclusive means small, poorly fitted or top-dose-only effect, or another doubt; inactive means no such curve, though single readings can be large; an effect the other way counts as inactive or inconclusive.

SMILES	Sm TGR block	Cycloheximide cs	TbPYK inhibitor	Shiga inhibitor	Giardia FBPA inh	LmPK inhibitor
COc1ccc(-n2c(=O)cnc3cnc(N4CCOCC4)nc32)cc1	nt	nt	nt	nt	5.3%	nt
Cc1ccc(CS(=O)(=O)Cc2ccc(C(=O)N3CCC4(CC3)OCCO4)o2)cc1	44.7µM*	-6.1	0.1%	7.1	0.2%	-5.3%
CC(=O)Nc1ccc(S(=O)(=O)N[C@@H](C)C(=O)OCc2ccc(Cl)cc2)cc1	-5.3%	0.6	5.7%	-12.5	10.1%	-0.3%
CCOC(=O)Cc1cc(-c2ccc(O)cc2)nc2ccc3ccccc3c12	14.4%	22.3	-1.2%	82.9*	0.0%	-2.7%
CCn1c(SC)nnc1-c1sc2cc(Cl)ccc2c1Cl	5.3%	13.5*	-10.0%	70.8*	-14.5%	5.7%
COP(=O)(Cc1ccc(C#N)o1)OC	22.4µM*	-2.0	0.6%	21.7	2.3%	2.6%
COc1ccc(C)cc1NC(=O)Nc1cccc(C)c1	11.1%	0.9	6.8%	5.2	-13.2%	0.9%
COc1cc(/C=C/c2nc3ccccc3c(=O)n2-c2ccc(O)cc2)ccc1O	-1.5%	-1.2	-5.8%	-1.7	-4.8%	-2.9%
C[n+]1ccc(C(=O)N/N=C/c2ccco2)cc1	-2.7%	-3.2	-7.2%	-4.3	?	-4.9%
COc1ccccc1NC(=O)Nc1ccc2c(c1)nnn2C	-13.8%	56.6*	-14.8%	50.3*	-18.8%	3.8%
O=C(CN1C(=O)c2ccc([N+](=O)[O-])cc2C1=O)Nc1cc(S(=O)(=O)N2CCOCC2)ccc1Cl	-28.8%	nt	4.2%	nt	nt	nt
CC(C)N1CCN(C(=O)c2ccc(NC(=O)c3ccc(Br)o3)cc2)CC1	22.4µM*	nt	-4.0%	nt	nt	nt
COc1cc2c(cc1OC)C(C)N(C(=O)c1cc3n(n1)C(C(F)(F)F)CC(c1ccco1)N3)CC2 (stereo not drawn)	25.1µM*	3.0	3.2%	22.8	?	-0.5%
COc1ccc(NCc2nc3ccccc3n2CCOc2ccccc2)cc1	-3.2%	46.8*	-5.2%	84.3*	-25.9%	-1.1%
c1ccc(OCc2nn3c(-c4ccccn4)nnc3s2)cc1	-1.6%	32.5*	0.7%	68.1*	8.5%	-2.7%
O=C(NC(=S)NCCc1ccccc1)C1CCCCC1	?	33.6*	-5.2%	54.8*	0.1%	0.7%
Cc1cccc(NC(=O)c2sc3nc(N)c(C#N)cc3c2N)c1	-10.9%	31.3*	-1.7%	72.0*	-9.0%	0.9%
COc1cccc(-c2nn3c(-c4ccccn4)nnc3s2)c1	2.5%	15.2*	-11.3%	42.1	14.7%	2.4%
O=C(Nc1cccc(Br)c1)c1ccc(CSc2ccccc2)cc1	0.9%	13.3	-2.5%	47.1	-0.8%	0.0%
O=C(NCCCN1CCc2ccccc2C1)Nc1ccc(Br)cc1	0.0%	22.6*	-15.9%	-9.0	?	3.0%
CCc1ccccc1NC(=O)N1CC(CC)Oc2ccc(Cl)cc21 (stereo not drawn)	-1.5%	nt	0.0%	nt	nt	nt
CCC1CCCCN1CCCNC(=O)Cn1ncn2nc(-c3ccc(OC)cc3)cc2c1=O (stereo not drawn)	-5.6%	29.3*	-6.0%	54.8*	nt	-0.4%
O=C(CSc1nccn1Cc1ccccc1)Nc1ccc2c(c1)OCO2	4.0%	nt	4.3%	nt	nt	nt
Cc1cccc(NC(=O)c2sc3nc4c(cc3c2N)CN(C(C)C)CC4)c1	-5.2%	nt	-13.8%	nt	nt	nt
O=C(O)CNc1ncccc1[N+](=O)[O-]	11.5%	-2.0	-4.2%	-8.3	0.2%	1.2%
SMILES	Sm TGR block	Cycloheximide cs	TbPYK inhibitor	Shiga inhibitor	Giardia FBPA inh	LmPK inhibitor
O=C(Nc1cccnc1)c1ccccc1Oc1ccccc1	-7.2%	3.2	-0.2%	-13.7	-26.4%	2.8%
Cc1ccccc1Nc1nc(NCc2ccco2)c2ccccc2n1	-30.9%	19.4*	-0.5%	48.9	0.8%	-1.1%
COc1ccc(Cl)cc1S(=O)(=O)NCc1ccc2c(c1)CCN2C(=O)c1cccc(C)c1	5.0%	nt	5.4%	nt	nt	nt
CCN(CC1CCCO1)C(=O)C1CCN(C2CCN(Cc3ccccc3C)CC2)CC1 (stereo not drawn)	-19.7%	-1.1	-2.5%	13.3	-1.4%	-6.8%
N/C(Cc1ccc(Cl)cc1)=N\OC(=O)c1ccc2ccccc2c1	2.0%	8.6	-6.9%	4.8	7.3%	-3.6%
CCOC(=O)Cc1csc(NC(=O)Nc2cccs2)n1	-22.0%	37.3*	-7.2%	48.4*	-2.4%	3.1%
Cc1[nH]nc2c1C(Cc1ccccc1)C(C#N)=C(N)O2 (stereo not drawn)	20µM*	6.2	-1.2%	2.3	8.5%	1.0%
NC1=NC(=O)C(CC(=O)c2ccc(Cl)cc2)S1 (stereo not drawn)	20µM*	-3.8	-10.0%	2.4	5.2%	0.4%
O=C(O)C1CCCCC1C(=O)NCCc1ccc(F)cc1 (stereo not drawn)	-5.9%	-2.5	5.9%	-4.2	-2.3%	2.8%
Cc1ccccc1NC(=O)c1ccc(F)c(S(=O)(=O)N(C)C2CCCCC2)c1	-4.0%	nt	1.0%	nt	nt	nt
O=C(N/N=C/c1sc(=O)n(Cc2ccc(Br)cc2)c1Cl)c1ccco1	44.7µM*	22.3*	-6.2%	3.2	nt	12.9%
CCOc1ccc(-n2cc(-c3ccccc3)c3c(NCc4ccc(F)cc4)ncnc32)cc1	79.4µM*	nt	3.7%	nt	nt	nt
O=C(CCCCCNC(=O)c1ccccc1Br)N=Nc1c(O)[nH]c2ccccc12	nt	-2.7	-5.0%	2.3	5.3%	-7.4%
Cc1ccc(C2CC(=O)C(C=NCCN3CCN(C(=O)Cc4ccccc4)CC3)=C(O)C2)cc1 (stereo not drawn)	22.4µM*	-2.3	2.8%	-15.0	2.2%	2.9%
COc1ccc(NC(=O)c2ccc(S(=O)(=O)NCc3cccnc3)cc2)cc1	-1.1%	9.5*	-0.2%	30.9	nt	2.7%
COc1cc(-n2c(N)c(C(=O)NCc3ccco3)c3nc4ccccc4nc32)cc(OC)c1OC	25.1µM*	-1.7	-11.1%	-14.4	-28.9%	2.5%
O=C(CSc1nc2c([nH]c3ccccc32)c(=O)n1-c1ccccc1)N1CCc2ccccc21	-0.3%	nt	-1.7%	nt	nt	nt
O=S1(=O)CC(N2CCN(CCO)CC2)CN1Cc1cn(Cc2ccc(F)cc2)nn1 (stereo not drawn)	nt	nt	1.2%	nt	nt	nt
O=C(CN1CCOCC1)c1ccc2cc[nH]c2c1	?	11.6	2.1%	15.0	-24.2%	-2.3%
